Reference: PubChem BioAssay AID624305 (National Center for Advancing Translational Sciences (NCATS), 2012)
Results filed as inconclusive are left out. A number with no mark means an inactive call. The source made the active and inactive calls. Calls follow the shape of the dose curve; as a rule, active = well fitted activation curve with a large enough effect; inconclusive = small, poorly fitted or top-dose-only effect; inactive = no such curve, though single readings can be large or run the other way.
Potency is read from the fitted curve at half-maximal effect.

Test: qHTS assay for re-activators of p53 using a Luc reporter: Hit Validation; also: nearly all actives have a fitted effect of over 75% in size; as to activation: 0% is about no effect
Details: p53-responsive luciferase reporter cells, luminescence, H1299 line expressing heat-sensitive Ala138Val p53; series mostly up to 46.1 µM; activation: at the top concentration
Method in brief: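 H1299 (p53-null) cells stably carrying p53-A138V and a BP100-luciferase reporter, 1000 cells/well, treated 24 h at 37 deg C. Compounds at several concentrations, 1:5 dilution; nocodazole control; luminescence read after 10 min with detection reagent.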
For `Cc1cc(C(=O)Nc2nc3c(s2)CCCC3)cs1`, the Potency was 0.231 µM (active).
In the case of `COc1ccc(-n2cnc3c(cnn3CCC#N)c2=N)cc1`, the “activation” value is reported as 25.5%.
In the case of `Cc1noc(C)c1C(=O)OCC(=O)N1CCc2ccccc21`, the “activation” value is reported as 12%.
For `Cc1ccc(C(=O)c2c3ccc([N+](=O)[O-])cc3[n+]([O-])n2CCCN)cc1`, the “activation” value was 15.1%.
With `COc1ccc(C(=O)N/N=C(\C)c2ccccn2)cc1OC` the Potency was 13 µM (active).
For `O=C(CCS(=O)(=O)c1ccccc1)Nc1nc2c(s1)CCCC2`, the “activation” value was 24.5%.
In the case of `C=CCOc1c(Br)cc(CNCCCN2CCOCC2)cc1OC`, the “activation” value is reported as -24%.
For `CC1(C)Oc2ccc(NC(=O)C3COc4ccccc4O3)cc2O1` (stereo not drawn), the Potency was 1.3 µM (active).
With `Cc1cc(C(=O)N2CCN(c3ccccc3Cl)CC2)c(C)o1` the Potency was 29.1 µM (active).
With `Cc1cc(C(=O)COC(=O)c2cccc(O)c2)c(C)n1C1CC1` the Potency was 0.13 µM (active).
In the case of `Clc1ccc(-c2cn3c(n2)-c2ccccc2C3)cc1Cl`, the Potency is reported as 10.3 µM (active).
`O=C(NN=C1CCCCCC1)c1cccs1` gave an activation of 12.5% [at 9.22 µM].
With `COc1cccc(/C=N/NC(=O)c2nc(-c3ccccc3)cc(-c3ccccc3)n2)c1O` the activation was -23.6% [at 9.22 µM].
With `O=C(COC(=O)c1ccc(F)cc1)NC1CC1` the “activation” value was -10.4%.
For `S=c1[nH]nc(-c2ccco2)n1Cc1ccccc1`, the “activation” value was -16.1%.
For `CCOCC(=O)Nc1nc2ccc(OCC)cc2s1`, the Potency was 16.4 µM (active).
For `Oc1c(CN2CCOCC2)cc(COCc2ccccc2)c2cccnc12`, the “activation” value was 28.6%.
In the case of `CC(C)c1ccc(C(O)c2nc3ccccc3n2C)cc1` (stereo not drawn), the “activation” value is reported as 19.8%.
For `O=C(Nc1ccc(Cl)cc1C(F)(F)F)c1ccccc1`, the “activation” value was 33.9%.
With `COc1ccc(-n2nc([N+](=O)[O-])c(=NCc3ccco3)n2O)cc1` the “activation” value was 39.6%.
With `COc1ccc(NC(=O)/C(Cl)=C(/Cl)S(=O)(=O)Cc2ccc(C)cc2)cn1` the “activation” value was -94.3%.
In the case of `Cc1cc(C)nc(SCC(=O)OCC(=O)Nc2nc3ccccc3s2)n1`, the “activation” value is reported as 24%.
In the case of `Brc1c(CSc2nc3ccccc3s2)nc2ncccn12`, the Potency is reported as 9.2 µM (active).
For `CCN1CCN(CC(=O)Nc2nc3ccc(C)cc3s2)CC1`, the “activation” value was 24.5%.
In the case of `O=C(NOCc1ccccc1)c1ccc(Cl)cc1`, the Potency is reported as 1.84 µM (active).
In the case of `C/C(=C\C(=O)c1ccccc1)Nc1ccc2c(c1)OCO2`, the Potency is reported as 2.91 µM (active).
For `O=C(NCc1ccco1)c1noc2c1CCCC2`, the “activation” value was 56.8%.
For `O=C(c1ccco1)n1c(=S)nc2ccccn21`, the Potency was 7.31 µM (active).
With `CC(=O)c1ccc(Nc2ncnc3c2oc2ccccc23)cc1` the Potency was 1.64 µM (active).
For `COc1ccc(N=C(N)SCc2ccccn2)cc1`, the “activation” value was 28.6%.
With `O=C(Cc1ccccc1)NCc1ccc(F)cc1` the “activation” value was 34.4%.
In the case of `Cc1nc(SCC(=O)Nc2nccs2)c(C#N)c(C)c1C`, the Potency is reported as 0.651 µM (active).
For `CCOc1cc(S(=O)(=O)NC2CCCCCC2)ccc1F`, the “activation” value was -12.5%.
In the case of `O=C(CSc1nnc(-c2ccc3c(c2)OCCO3)o1)N1CCCC1`, the Potency is reported as 7.31 µM (active).
With `CC(C)OC(=O)CCCCCN1C(=O)CSC1=S` the “activation” value was 5.73%.
In the case of `O=C(CSCC(=O)Nc1cccc([N+](=O)[O-])c1)Nc1ccccc1`, the “activation” value is reported as -1.56%.
With `CC1(C)CC(=O)CC(=O)/C1=N\Nc1c(Cl)cc(Cl)cc1Cl` the “activation” value was 11.5%.
In the case of `O=C(O)/C=C/c1nc(-c2ccccc2)n2ccccc12`, the “activation” value is reported as 9.9%.
